# Measurements: PubChem BioAssay (EPA / NIEHS)
# Records with an inconclusive call do not appear. Active and inactive are the calls of the source. The calls were made as follows: active = hit-call score of the fitted dose curve at least 0.9, where 1 is the maximum; inconclusive = response in the unintended direction; inactive = score below 0.9.
# Biological target: Peroxisome proliferator-activated receptor gamma (Homo sapiens) (UniProt P37231)
# Assay: ATG_PPARg_TRANS: Attagene TRANS-FACTORIAL HepG2 Assay for human Peroxisome Proliferator-activated Receptor-gamma (PPARg) (AID 2283007)
# How it was run: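 Human hepatoma HepG2, transient MRTU transfection, 24 h treatment. mRNA reporter signal by RT-PCR plus capillary electrophoresis, fluorescence detection; fitted for increase over DMSO negative control.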
# Peroxisome proliferator-activated receptor gamma (Homo sapiens), sequence (P37231 whole entry, looked up): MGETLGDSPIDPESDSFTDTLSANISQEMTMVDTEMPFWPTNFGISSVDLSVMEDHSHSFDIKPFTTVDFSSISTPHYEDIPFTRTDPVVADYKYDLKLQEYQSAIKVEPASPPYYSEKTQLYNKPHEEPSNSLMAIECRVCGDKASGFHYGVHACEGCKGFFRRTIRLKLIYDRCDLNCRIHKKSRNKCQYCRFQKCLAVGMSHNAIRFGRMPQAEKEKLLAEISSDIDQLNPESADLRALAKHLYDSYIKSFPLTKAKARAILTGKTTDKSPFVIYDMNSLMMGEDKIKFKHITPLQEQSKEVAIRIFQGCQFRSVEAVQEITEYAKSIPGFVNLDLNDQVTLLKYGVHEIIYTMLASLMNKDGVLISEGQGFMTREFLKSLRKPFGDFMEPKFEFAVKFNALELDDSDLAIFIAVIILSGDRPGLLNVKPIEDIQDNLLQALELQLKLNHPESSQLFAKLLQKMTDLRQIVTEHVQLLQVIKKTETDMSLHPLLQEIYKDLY
Compound,outcome,AC50
CCCCN,inactive,–
O=C1NC(=O)c2ccccc21,inactive,–
O=[N+]([O-])c1ccc(C=Cc2ccc([N+](=O)[O-])cc2S(=O)(=O)O)c(S(=O)(=O)O)c1,inactive,–
CCCCCCCCCOC(C)=O,inactive,–
CCOC(=S)SSC(=S)OCC,inactive,–
CCCCCC=CCC(=O)OC,–,75.4 µM (active)
NC(N)=NC(=O)c1nc(Cl)c(N)nc1N,inactive,–
OCCCCCO,inactive,–
CC(=O)C=CC1=C(C)CCCC1(C)C,–,14.1 µM (active)
C=C(C)C(=O)OCc1ccccc1,inactive,–
N#Cc1nc(Cl)c(Cl)c(Cl)c1Cl,–,0.206 µM (active)
CN(C)CCCN,inactive,–
CC(C)(CO)[N+](=O)[O-],inactive,–
C=C(C)C(=O)O,inactive,–
CNCCO,inactive,–
O=C1CCc2ccccc2O1,inactive,–
CC(C)C1CCC(O)CC1 (stereo unspecified),inactive,–
Nc1ccc(F)c([N+](=O)[O-])c1,inactive,–

# Biological target: Nuclear receptor subfamily 1 group I member 2 (Homo sapiens) (UniProt O75469)
# Assay: ATG_PXR_TRANS: Attagene TRANS-FACTORIAL HepG2 Assay for human Pregnane X Receptor (PXR) (AID 2283008)
# How it was run: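 HepG2 transfected (FuGene 6) with GAL4-UAS reporter units + PXR-Gal4 chimera; dosed 24 h. Total RNA → oligo(dT) RT → PCR → 6-FAM primer extension → HpaI cut → CE. Gain-of-signal vs DMSO.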
# Nuclear receptor subfamily 1 group I member 2 (Homo sapiens), sequence (O75469 whole entry, looked up): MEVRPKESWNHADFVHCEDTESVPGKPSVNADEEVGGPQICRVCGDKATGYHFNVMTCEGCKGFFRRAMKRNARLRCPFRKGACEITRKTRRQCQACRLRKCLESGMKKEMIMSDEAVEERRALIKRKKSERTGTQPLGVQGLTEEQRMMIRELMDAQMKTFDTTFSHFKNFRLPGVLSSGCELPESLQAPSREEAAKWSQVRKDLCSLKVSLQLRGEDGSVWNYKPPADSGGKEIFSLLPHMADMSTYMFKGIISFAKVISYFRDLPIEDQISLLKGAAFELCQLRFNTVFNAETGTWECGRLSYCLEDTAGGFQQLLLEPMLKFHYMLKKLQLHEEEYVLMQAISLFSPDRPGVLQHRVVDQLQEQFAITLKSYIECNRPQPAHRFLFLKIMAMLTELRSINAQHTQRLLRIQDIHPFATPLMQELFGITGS
Compound,outcome,AC50
C=C(C)C(=O)NCCCN(C)C,inactive,–
Cc1ccc(C(=O)O)o1,inactive,–
CCCCCCCCCOC(C)=O,inactive,–
CN(C)c1ccc(O)c2c1C[C@H]1C[C@H]3[C@H](N(C)C)C(=O)C(C(N)=O)=C(O)[C@@]3(O)C(=O)C1=C2O,inactive,–
OCCCCCO,inactive,–
CC(=O)C=CC1=C(C)CCCC1(C)C,–,1.02 µM (active)
O=C(O)c1ccc(C(=O)O)cc1,inactive,–
CC(=O)[O][Al][O]C(C)=O,inactive,–
Cc1ccc(C=O)cc1,inactive,–
C=C(C)C(=O)OCc1ccccc1,inactive,–
CC1(C)[C@H]2CC[C@]1(C)[C@H](O)C2,inactive,–
CC[C@]12CCCN3CCc4c(n(c5ccccc45)[C@@](O)(C(=O)OC)C1)[C@@H]32,–,2.99 µM (active)
CN(C)CCCN,inactive,–
CCCC(=O)C(C)=O,inactive,–
CC(C)(N)CO,inactive,–
CC(C)(CO)[N+](=O)[O-],inactive,–
OCC(CO)(CO)COCC(CO)(CO)CO,inactive,–
CNCCO,inactive,–
O=C1CCc2ccccc2O1,inactive,–
CC(C)C1CCC(O)CC1 (stereo unspecified),inactive,–
CCC(C)(O)CCC=C(C)C (stereo unspecified),inactive,–
CC1(C)[C@H](C(=O)OCc2cccc(Oc3ccccc3)c2)[C@@H]1C=C(Cl)Cl,inactive,–

# Biological target: human RAR-related Orphan Receptor beta (RORb), RORB (gene 6096) (UniProt Q92753)
# Assay: ATG_RORb_TRANS: Attagene TRANS-FACTORIAL HepG2 Assay for human RAR-related Orphan Receptor beta (RORb) (AID 2283010)
# How it was run: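 HepG2, transient MRTU transfection (GAL4-UAS reporters, exogenous NR-Gal4 chimeras); 24 h compound exposure; total RNA → RT-PCR → 6-FAM primer extension → HpaI digest → CE fluorescence. Positive direction vs DMSO baseline.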
# human RAR-related Orphan Receptor beta (RORb), RORB (gene 6096), sequence (Q92753 whole entry, looked up): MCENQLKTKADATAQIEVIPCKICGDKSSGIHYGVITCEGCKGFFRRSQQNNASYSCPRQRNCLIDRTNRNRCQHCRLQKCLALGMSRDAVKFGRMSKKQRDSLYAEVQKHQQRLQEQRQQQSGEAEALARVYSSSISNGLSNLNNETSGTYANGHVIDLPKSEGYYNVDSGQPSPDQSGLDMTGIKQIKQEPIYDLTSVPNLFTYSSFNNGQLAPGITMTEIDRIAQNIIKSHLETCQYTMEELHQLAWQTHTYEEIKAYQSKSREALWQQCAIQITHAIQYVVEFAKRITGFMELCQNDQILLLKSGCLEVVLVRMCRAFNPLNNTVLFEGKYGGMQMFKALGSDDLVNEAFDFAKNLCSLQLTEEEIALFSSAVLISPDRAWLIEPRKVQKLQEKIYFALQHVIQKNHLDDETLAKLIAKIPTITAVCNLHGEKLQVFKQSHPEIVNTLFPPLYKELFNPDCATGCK
row,Compound,outcome
1,CCCCN,inactive
2,O=C1NC(=O)c2ccccc21,inactive
3,C=C(C)C(=O)NCCCN(C)C,inactive
4,CN(C)c1ccc(O)c2c1C[C@H]1C[C@H]3[C@H](N(C)C)C(=O)C(C(N)=O)=C(O)[C@@]3(O)C(=O)C1=C2O,inactive
5,CCCCCC=CCC(=O)OC,inactive
6,CC(=O)OCCOC(C)=O,inactive
7,CC(=O)[O][Al][O]C(C)=O,inactive
8,Cc1ccc(C=O)cc1,inactive
9,CC1(C)[C@H]2CC[C@]1(C)[C@H](O)C2,inactive
10,CCCC(=O)C(C)=O,inactive
11,NCCOCCO,inactive
12,CCC(C)(O)CCC=C(C)C (stereo unspecified),inactive

# Biological target: human RAR-related Orphan Receptor gamma (RORg), RORC (gene 6097) (UniProt P51449)
# Assay: ATG_RORg_TRANS: Attagene TRANS-FACTORIAL HepG2 Assay for human RAR-related Orphan Receptor gamma (RORg) (AID 2283011);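 as to AC50: potency for induction of reporter transcripts above DMSO so activators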
# How it was run: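 Reporter transcripts from a transfected RORg-GAL4 chimera in HepG2 cells were quantified 24 h after dosing by RT-PCR, 6-FAM labelling, HpaI digestion and capillary electrophoresis; increases over DMSO baseline were fitted.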
# human RAR-related Orphan Receptor gamma (RORg), RORC (gene 6097), sequence (P51449 whole entry, looked up): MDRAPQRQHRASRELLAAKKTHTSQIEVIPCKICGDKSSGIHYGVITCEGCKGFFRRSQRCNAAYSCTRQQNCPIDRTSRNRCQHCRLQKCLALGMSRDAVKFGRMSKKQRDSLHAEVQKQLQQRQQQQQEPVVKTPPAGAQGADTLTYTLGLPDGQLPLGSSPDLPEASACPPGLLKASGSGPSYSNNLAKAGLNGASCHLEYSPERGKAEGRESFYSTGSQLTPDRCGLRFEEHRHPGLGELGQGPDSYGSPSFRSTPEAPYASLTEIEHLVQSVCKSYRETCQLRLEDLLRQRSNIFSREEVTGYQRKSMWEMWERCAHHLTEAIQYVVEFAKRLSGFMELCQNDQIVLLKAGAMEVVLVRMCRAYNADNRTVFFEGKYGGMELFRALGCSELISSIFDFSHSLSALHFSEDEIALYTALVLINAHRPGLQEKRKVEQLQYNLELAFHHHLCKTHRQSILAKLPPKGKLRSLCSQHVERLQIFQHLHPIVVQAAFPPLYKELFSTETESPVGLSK
Compound,outcome,AC50
Nc1cc(N)cc(C(=O)O)c1,inactive,–
O=C1NC(=O)c2ccccc21,inactive,–
Cc1ccc(C(=O)O)o1,inactive,–
CC(=O)OCCOC(C)=O,inactive,–
O=C(O)c1ccc(C(=O)O)cc1,inactive,–
N#Cc1nc(Cl)c(Cl)c(Cl)c1Cl,–,2.56 µM (active)
CCCC(=O)C(C)=O,inactive,–
NCCOCCO,inactive,–
O=C1C(c2[nH]c3ccc(S(=O)(=O)O)cc3c2O)=Nc2ccc(S(=O)(=O)O)cc21,inactive,–
Nc1ccc(F)c([N+](=O)[O-])c1,inactive,–

# Biological target: Retinoic acid receptor RXR-alpha (Homo sapiens) (UniProt P19793)
# Assay: ATG_RXRa_TRANS: Attagene TRANS-FACTORIAL HepG2 Assay for human Retinoid X Receptor alpha (RXRa) (AID 2283012)
# How it was run: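 Read-out: fluorescent reporter-transcript fragments quantified by capillary electrophoresis after RT-PCR. Transiently transfected HepG2 cells carrying GAL4-UAS reporters and NR-GAL4 chimeras were exposed to chemical for 24 h; activity scored as increase over DMSO.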
# Retinoic acid receptor RXR-alpha (Homo sapiens), sequence (P19793 whole entry, looked up): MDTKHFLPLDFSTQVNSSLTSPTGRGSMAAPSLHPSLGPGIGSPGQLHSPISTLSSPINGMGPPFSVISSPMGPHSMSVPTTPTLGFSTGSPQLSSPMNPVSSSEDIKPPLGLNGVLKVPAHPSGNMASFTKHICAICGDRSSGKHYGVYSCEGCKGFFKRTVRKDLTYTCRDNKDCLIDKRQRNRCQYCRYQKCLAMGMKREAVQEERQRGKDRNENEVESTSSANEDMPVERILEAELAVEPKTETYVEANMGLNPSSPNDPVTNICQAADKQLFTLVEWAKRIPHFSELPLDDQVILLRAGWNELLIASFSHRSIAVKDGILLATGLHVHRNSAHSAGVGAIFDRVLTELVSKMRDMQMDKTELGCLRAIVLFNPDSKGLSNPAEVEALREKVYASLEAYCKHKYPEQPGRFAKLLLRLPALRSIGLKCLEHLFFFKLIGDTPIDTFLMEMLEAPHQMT
Compound,outcome,AC50
Nc1cc(N)cc(C(=O)O)c1,inactive,–
CCCCCCCCCOC(C)=O,inactive,–
CCOC(=S)SSC(=S)OCC,inactive,–
CN(C)c1ccc(O)c2c1C[C@H]1C[C@H]3[C@H](N(C)C)C(=O)C(C(N)=O)=C(O)[C@@]3(O)C(=O)C1=C2O,inactive,–
CCCCCC=CCC(=O)OC,inactive,–
NC(N)=NC(=O)c1nc(Cl)c(N)nc1N,inactive,–
C=C(C)[C@@H]1CC[C@@H](C)C[C@@H]1O,inactive,–
CC(=O)OCCOC(C)=O,inactive,–
COc1c(Cl)c(Cl)c(Cl)c(Cl)c1Cl,–,29.1 µM (active)
N#Cc1nc(Cl)c(Cl)c(Cl)c1Cl,inactive,–
C=C(C)C(=O)O,inactive,–
OCC(CO)(CO)COCC(CO)(CO)CO,inactive,–
NCCOCCO,inactive,–
O=C1CCc2ccccc2O1,inactive,–
CC(C)C1CCC(O)CC1 (stereo unspecified),inactive,–
Nc1ccc(F)c([N+](=O)[O-])c1,inactive,–
CCC(C)(O)CCC=C(C)C (stereo unspecified),inactive,–

# Biological target: human Retinoid X Receptor beta (RXRb), RXRB (gene 6257) (UniProt P28702)
# Assay: ATG_RXRb_TRANS: Attagene TRANS-FACTORIAL HepG2 Assay for human Retinoid X Receptor beta (RXRb) (AID 2283013)
# How it was run: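 Read-out: reporter mRNA induction via RT-PCR plus capillary electrophoresis fluorescence, analysed as signal increase relative to DMSO. Cells were human HepG2, transiently transfected with GAL4-UAS reporter constructs and chimeric receptor-Gal4 fusions, dosed for 24 h.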
# human Retinoid X Receptor beta (RXRb), RXRB (gene 6257), sequence (P28702 whole entry, looked up): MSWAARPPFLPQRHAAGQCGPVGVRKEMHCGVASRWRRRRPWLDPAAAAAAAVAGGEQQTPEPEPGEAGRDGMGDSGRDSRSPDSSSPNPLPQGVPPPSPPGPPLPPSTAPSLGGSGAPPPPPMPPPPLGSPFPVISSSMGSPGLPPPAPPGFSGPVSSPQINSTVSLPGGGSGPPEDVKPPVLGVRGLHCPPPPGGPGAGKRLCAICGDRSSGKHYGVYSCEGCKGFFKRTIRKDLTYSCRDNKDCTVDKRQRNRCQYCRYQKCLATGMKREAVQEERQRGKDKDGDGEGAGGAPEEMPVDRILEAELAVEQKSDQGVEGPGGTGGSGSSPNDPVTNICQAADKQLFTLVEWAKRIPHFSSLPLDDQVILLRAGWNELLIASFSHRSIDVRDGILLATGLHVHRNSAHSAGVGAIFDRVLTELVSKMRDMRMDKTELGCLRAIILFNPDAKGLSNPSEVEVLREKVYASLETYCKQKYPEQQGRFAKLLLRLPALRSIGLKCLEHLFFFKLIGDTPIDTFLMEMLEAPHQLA
Compound,outcome,AC50
CCCCN,inactive,–
CC(C)(C)c1cc(CCC(=O)NN)cc(C(C)(C)C)c1O,inactive,–
Cc1ccc(C(=O)O)o1,inactive,–
CCCCCCCCCOC(C)=O,inactive,–
CCOC(=S)SSC(=S)OCC,inactive,–
CN(C)c1ccc(O)c2c1C[C@H]1C[C@H]3[C@H](N(C)C)C(=O)C(C(N)=O)=C(O)[C@@]3(O)C(=O)C1=C2O,inactive,–
CC(=O)C=CC1=C(C)CCCC1(C)C,–,43.9 µM (active)
CC(=O)[O][Al][O]C(C)=O,–,44.5 µM (active)
COc1c(Cl)c(Cl)c(Cl)c(Cl)c1Cl,–,6.22 µM (active)
C=C(C)C(=O)OCc1ccccc1,inactive,–
CC1(C)[C@H]2CC[C@]1(C)[C@H](O)C2,inactive,–
CC[C@]12CCCN3CCc4c(n(c5ccccc45)[C@@](O)(C(=O)OC)C1)[C@@H]32,inactive,–
CN(C)CCCN,inactive,–
CC(C)(N)CO,inactive,–
OCC(CO)(CO)COCC(CO)(CO)CO,inactive,–
O=C1CCc2ccccc2O1,inactive,–
Nc1ccc(F)c([N+](=O)[O-])c1,inactive,–
